Outcome and AC50 data for eight compounds are collected here from PubChem BioAssay (EPA / NIEHS).

Active and inactive are the calls of the source. Rule for the calls: active = hit-call score of the fitted dose curve at least 0.9, where 1 is the maximum; inactive = score below 0.9.

A short description of assay [1]: ATG_E_Box_CIS: Attagene CIS-FACTORIAL HepG2 Assay for human Enhancer Box (E-box) (AID 2282936). As to conditions: HepG2 E-box cis-reporter transcription, actives raise or lower the signal. The procedure, abridged: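 In this cell-based setup, HepG2 cells bearing transfected promoter-driven reporter units were exposed to chemicals for 24 h; reporter transcripts were amplified, 6-FAM-labelled, cut with HpaI and sized by capillary electrophoresis.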

A short description of assay [2]: ATG_M_61_CIS: Attagene CIS-FACTORIAL HepG2 Assay for M61 Transcription Factor (Internal Marker) (AID 2282937). The note with it: HepG2 Attagene CIS-FACTORIAL M61 internal marker reporter; actives raise or lower the signal. The procedure, abridged: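 Transfect HepG2 with MRTUs; dose 24 h; isolate RNA; reverse-transcribe with DNase I treatment; PCR-amplify, FAM-label and cut with HpaI for 2 h at 37 C; resolve by CE. Bidirectional fitting against DMSO.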

A short description of assay [3]: ATG_EGR_CIS: Attagene CIS-FACTORIAL HepG2 Assay for human Early Growth Response 1 (EGR1) (AID 2282938). As to conditions: HepG2 Attagene CIS-FACTORIAL EGR reporter mRNA; actives raise or lower the signal. A digest of the protocol: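 After a 24 h treatment of transiently transfected HepG2 cells, total RNA was reverse-transcribed and reporter sequences PCR-amplified, labelled and run on capillary electrophoresis. Reporters sit under cis-regulatory promoters sensing endogenous factors.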

A short description of assay [4]: ATG_M_19_CIS: Attagene CIS-FACTORIAL HepG2 Assay for M19 Transcription Factor (Internal Marker) (AID 2282939). The note with it: HepG2 Attagene CIS-FACTORIAL M19 internal marker reporter; actives raise or lower the signal. The procedure, abridged:
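Signals come from fluorescence of labelled reporter-specific PCR fragments resolved by capillary electrophoresis, following 24 h treatment of HepG2 cells transfected with cis-promoter reporter units; activity was fitted in both directions relative to DMSO.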

The nature of assay [5]: ATG_Ets_CIS: Attagene CIS-FACTORIAL HepG2 Assay for human Erythroblast Transformation Specific (ETS) (AID 2282941). As to conditions: HepG2 ETS cis-reporter transcription, actives raise or lower the signal. The procedure, abridged: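 RT-PCR/capillary electrophoresis fluorescence read-out of reporter mRNA; HepG2 transient multi-reporter transfection; 24 h compound exposure; gain or loss of signal fitted bidirectionally relative to DMSO.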

The target in assay [6] is Hepatocyte nuclear factor 3-beta (Homo sapiens) (UniProt Q9Y261). The assay can be described thus: ATG_FoxA2_CIS: Attagene CIS-FACTORIAL HepG2 Assay for human Forkhead box A2 (FOXA2) (AID 2282942). The note with it: HepG2 cis-reporter transcription factor activity, 24 h; actives raise or lower the signal. The procedure, abridged:
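24 h dosing of HepG2 bearing cis-reporter constructs; mRNA readout by RT-PCR/CE fluorescence; bidirectional fit, DMSO baseline.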

Assay [7] is described as follows: ATG_FoxO_CIS: Attagene CIS-FACTORIAL HepG2 Assay for human Forkhead box O (FoxO) (AID 2282943). As to conditions: HepG2 Attagene cis-reporter, FoxO element, mRNA; actives raise or lower the signal. A digest of the protocol:
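Read-out: fluorescence of 6-FAM-labelled reporter cDNA fragments resolved by capillary electrophoresis. Transiently transfected HepG2 cells were dosed for 24 h; activity fitted in both directions relative to DMSO controls.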

A short description of assay [8]: ATG_GATA_CIS: Attagene CIS-FACTORIAL HepG2 Assay for human GATA Binding Protein (AID 2282944). The note with it: HepG2 GATA cis-element reporter, Attagene multiplex mRNA; actives raise or lower the signal. The procedure, abridged: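 After transfecting HepG2 cells with multiple cis-regulated reporter units, chemicals are dosed for 24 h; isolated RNA undergoes RT-PCR and fluorescent labeling before capillary electrophoresis, with activity expressed against DMSO.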

Assay [9] can be described thus: ATG_GLI_CIS: Attagene CIS-FACTORIAL HepG2 Assay for human Zinc Finger Protein GLI1 (AID 2282945). The note with it: HepG2, Attagene cis-factorial reporter mRNA, GLI element; actives raise or lower the signal. A digest of the protocol: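 Transiently transfected HepG2 cells report endogenous transcription factor activity via cis-element-driven reporter units. After 24 h compound exposure, reporter mRNA was measured by RT-PCR with capillary electrophoresis; bidirectional fitting against DMSO baseline.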

Assay [10] in a line: ATG_GRE_CIS: Attagene CIS-FACTORIAL HepG2 Assay for human Glucocorticoid Response Elements (GRE) (AID 2282947). The note with it: HepG2 GRE cis-reporter, Attagene multiplex mRNA; actives raise or lower the signal. The procedure, abridged: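 Fluorescence intensity of reporter-specific cDNA fragments, separated by capillary electrophoresis, provides the signal. Constructs carry cis-regulating promoters in transiently transfected HepG2 liver cells; 24 h incubation; fitting is bidirectional against DMSO.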

Assay [11] can be described thus: ATG_ISRE_CIS: Attagene CIS-FACTORIAL HepG2 Assay for human Interferon Regulatory Factor 1 (IRF1) binding to an Interferon-Stimulated Response Element (ISRE) (AID 2282948). As to conditions: HepG2 ISRE cis-reporter (Attagene), mRNA transcription readout; actives raise or lower the signal. A digest of the protocol: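 Read-out: fluorescent RT-PCR products resolved by capillary electrophoresis, reporting endogenous transcription factor activity via ISRE-driven reporter mRNA in transfected HepG2 cells dosed for 24 h; gain or loss fitted relative to DMSO.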

The nature of assay [12]: ATG_M_32_CIS: Attagene CIS-FACTORIAL HepG2 Assay for M32 Transcription Factor (Internal Marker) (AID 2282949).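 Note: background control marker of the multiplexed CIS panel rather than a real target.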 The note with it: HepG2 Attagene cis-factorial M32 reporter, mRNA; actives raise or lower the signal. The procedure, abridged: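 HepG2 transfectants (cis-regulated reporter transcription units) dosed 24 h. Reporter mRNA by RT-PCR plus CE, analysed as gain or loss relative to DMSO.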

Assay [13] can be described thus: ATG_M_06_CIS: Attagene CIS-FACTORIAL HepG2 Assay for M06 Transcription Factor (Internal Marker) (AID 2282950). The note with it: HepG2 Attagene CIS-FACTORIAL M06 internal marker reporter; actives raise or lower the signal. The procedure, abridged:
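HepG2 liver cells, 24 h exposure. Reporter transcripts from transfected cis-element constructs quantified by RT-PCR/capillary electrophoresis fluorescence. Bidirectional curve fit against DMSO.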

The target in assay [14] is Hypoxia-inducible factor 1-alpha (Homo sapiens) (UniProt Q16665). The assay can be described thus: ATG_HIF1a_CIS: Attagene CIS-FACTORIAL HepG2 Assay for human Hypoxia Inducible Factor 1 (HIF1A) (AID 2282951). The note with it: HepG2 Attagene cis-factorial HIF1a reporter transcription; actives raise or lower the signal. A digest of the protocol:
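After 24 h chemical exposure of reporter-transfected HepG2 cells, reporter cDNA was PCR-amplified, labelled by 6-FAM primer extension (2 min 95 C, 20 s 68 C, 10 min 72 C), HpaI-cut (2 h, 37 C) and analysed by CE.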

Assay [15] concerns the target Hepatocyte nuclear factor 6 (Homo sapiens) (UniProt Q9UBC0). As to the kind of experiment: ATG_HNF6_CIS: Attagene CIS-FACTORIAL HepG2 Assay for human Hepatocyte Nuclear Factor 6 (HNF6) (AID 2282952). As to conditions: HepG2 Attagene cis-factorial HNF6 reporter transcription; actives raise or lower the signal. The procedure, abridged:
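Endogenous factor activity read in transiently transfected HepG2 via promoter-regulated reporter transcripts. RNA harvested 24 h post-dosing, reverse-transcribed, PCR-amplified, FAM-labelled, HpaI-digested and resolved by capillary electrophoresis; fitted in both directions against DMSO.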

In assay [16] the target is Heat shock factor protein 1 (Homo sapiens) (UniProt Q00613). The assay can be described thus: ATG_HSE_CIS: Attagene CIS-FACTORIAL HepG2 Assay for human Heat Shock Transcription Factor 1 (HSE) (AID 2282953). As to conditions: HepG2 HSE cis-reporter, Attagene RNA transcription; actives raise or lower the signal. The procedure, abridged:
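Endogenous transcription factor activity captured via cis-promoter reporter units transfected into HepG2; treatment lasted 24 h. Fluorescence intensity of reporter fragments analysed with bidirectional curve fitting, DMSO baseline.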

Assay [17] is described as follows: ATG_MRE_CIS: Attagene CIS-FACTORIAL HepG2 Assay for human Metal Responsive Element (MRE) (AID 2282954). The note with it: HepG2 MRE cis-reporter transcription, Attagene multiplex; actives raise or lower the signal. The procedure, abridged:
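Measured here is mRNA induction from an MRE cis-element reporter in HepG2 after 24 h, quantified by fluorescence of labelled RT-PCR products on capillary electrophoresis; gain- and loss-of-signal fits use DMSO as baseline.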

A short description of assay [18]: ATG_PBREM_CIS: Attagene CIS-FACTORIAL HepG2 Assay for human Phenobarbital-responsive Enhancer Module (PBREM) (AID 2282955). As to conditions: HepG2 PBREM cis-reporter, Attagene multiplexed transcription; actives raise or lower the signal. A digest of the protocol: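 Measures endogenous factor action on a phenobarbital-responsive enhancer module. HepG2 transiently carrying cis reporters, 24 h treatment, mRNA read-out by RT-PCR plus capillary electrophoresis.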

Assay [19] deals with Bile acid receptor (Homo sapiens) (UniProt Q96RI1). The assay can be described thus: ATG_IR1_CIS: Attagene CIS-FACTORIAL HepG2 Assay for human Nuclear Receptor Subfamily 1 Group H Member 4 (NR1H4), IR1 submotif (AID 2282946). As to conditions: IR1 reporter transcription, actives raise or lower the signal. The procedure, abridged:
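Fluorescence of capillary-separated, HpaI-digested RT-PCR reporter products gave IR1-element mRNA induction in HepG2 cells 24 h after dosing. Endogenous transcription factors drove the cis-regulated reporters; activity was fitted bidirectionally against DMSO.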

Chain of Hepatocyte nuclear factor 6 (Homo sapiens) (Q9UBC0 whole entry, looked up): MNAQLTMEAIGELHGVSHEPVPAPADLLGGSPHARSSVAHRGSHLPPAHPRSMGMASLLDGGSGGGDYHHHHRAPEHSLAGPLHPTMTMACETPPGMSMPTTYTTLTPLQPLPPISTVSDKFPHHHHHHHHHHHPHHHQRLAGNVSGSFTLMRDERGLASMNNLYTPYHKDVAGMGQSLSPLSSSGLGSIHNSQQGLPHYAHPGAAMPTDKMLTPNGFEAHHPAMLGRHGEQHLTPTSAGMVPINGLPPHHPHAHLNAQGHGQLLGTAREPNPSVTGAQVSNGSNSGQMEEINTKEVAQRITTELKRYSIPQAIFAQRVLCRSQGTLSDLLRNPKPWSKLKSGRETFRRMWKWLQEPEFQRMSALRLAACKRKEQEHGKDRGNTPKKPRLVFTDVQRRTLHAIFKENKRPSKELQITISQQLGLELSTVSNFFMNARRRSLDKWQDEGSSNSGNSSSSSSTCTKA
Chain of Hypoxia-inducible factor 1-alpha (Homo sapiens) (Q16665 whole entry, looked up): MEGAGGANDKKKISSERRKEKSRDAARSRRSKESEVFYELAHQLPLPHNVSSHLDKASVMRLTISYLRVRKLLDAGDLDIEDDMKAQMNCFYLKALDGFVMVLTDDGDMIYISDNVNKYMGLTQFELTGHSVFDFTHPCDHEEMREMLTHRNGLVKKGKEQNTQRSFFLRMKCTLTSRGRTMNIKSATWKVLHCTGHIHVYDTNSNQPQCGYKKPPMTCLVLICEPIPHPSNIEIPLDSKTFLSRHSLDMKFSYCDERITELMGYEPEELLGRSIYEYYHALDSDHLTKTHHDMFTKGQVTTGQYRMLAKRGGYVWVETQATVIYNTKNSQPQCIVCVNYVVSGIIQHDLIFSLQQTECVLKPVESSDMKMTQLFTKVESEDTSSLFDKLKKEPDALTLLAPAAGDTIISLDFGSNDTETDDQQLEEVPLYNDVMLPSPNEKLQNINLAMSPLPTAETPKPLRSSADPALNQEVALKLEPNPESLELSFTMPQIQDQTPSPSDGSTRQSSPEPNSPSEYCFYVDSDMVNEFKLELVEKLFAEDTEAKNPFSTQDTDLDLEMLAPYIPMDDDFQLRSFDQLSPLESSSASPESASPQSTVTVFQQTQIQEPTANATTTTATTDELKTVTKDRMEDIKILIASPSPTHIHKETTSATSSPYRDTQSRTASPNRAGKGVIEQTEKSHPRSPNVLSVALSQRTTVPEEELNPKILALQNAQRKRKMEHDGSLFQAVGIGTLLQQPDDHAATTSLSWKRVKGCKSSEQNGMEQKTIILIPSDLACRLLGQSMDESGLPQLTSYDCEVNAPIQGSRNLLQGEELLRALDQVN
Chain of Heat shock factor protein 1 (Homo sapiens) (Q00613 whole entry, looked up, the tested form may be a part): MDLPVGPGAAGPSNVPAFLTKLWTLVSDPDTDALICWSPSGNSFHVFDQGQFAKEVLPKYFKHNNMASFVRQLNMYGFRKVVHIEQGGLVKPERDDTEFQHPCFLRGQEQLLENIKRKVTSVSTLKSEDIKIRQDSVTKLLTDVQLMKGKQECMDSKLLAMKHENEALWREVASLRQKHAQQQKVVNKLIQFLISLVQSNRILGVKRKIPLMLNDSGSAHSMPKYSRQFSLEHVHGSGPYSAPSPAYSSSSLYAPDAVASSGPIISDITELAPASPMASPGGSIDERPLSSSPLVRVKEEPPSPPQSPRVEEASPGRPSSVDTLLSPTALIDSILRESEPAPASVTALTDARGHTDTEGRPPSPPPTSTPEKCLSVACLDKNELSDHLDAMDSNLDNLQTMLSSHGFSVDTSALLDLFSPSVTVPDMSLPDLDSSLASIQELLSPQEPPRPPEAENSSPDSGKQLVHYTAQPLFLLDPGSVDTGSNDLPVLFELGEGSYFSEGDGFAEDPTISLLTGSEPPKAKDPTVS
Chain of Hepatocyte nuclear factor 3-beta (Homo sapiens) (Q9Y261 whole entry, looked up): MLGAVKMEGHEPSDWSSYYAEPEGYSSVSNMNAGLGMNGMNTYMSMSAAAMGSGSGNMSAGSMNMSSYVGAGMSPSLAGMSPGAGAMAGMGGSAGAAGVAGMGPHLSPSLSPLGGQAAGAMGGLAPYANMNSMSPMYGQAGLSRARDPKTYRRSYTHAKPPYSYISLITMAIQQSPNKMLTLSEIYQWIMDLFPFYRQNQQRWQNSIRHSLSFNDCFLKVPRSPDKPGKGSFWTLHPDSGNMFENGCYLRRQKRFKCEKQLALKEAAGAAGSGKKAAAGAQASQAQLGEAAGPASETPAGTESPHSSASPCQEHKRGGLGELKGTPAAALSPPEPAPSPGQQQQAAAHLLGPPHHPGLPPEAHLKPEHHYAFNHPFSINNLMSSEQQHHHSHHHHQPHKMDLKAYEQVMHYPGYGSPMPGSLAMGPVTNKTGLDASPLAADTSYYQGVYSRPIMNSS
Chain of Bile acid receptor (Homo sapiens) (Q96RI1 whole entry, looked up): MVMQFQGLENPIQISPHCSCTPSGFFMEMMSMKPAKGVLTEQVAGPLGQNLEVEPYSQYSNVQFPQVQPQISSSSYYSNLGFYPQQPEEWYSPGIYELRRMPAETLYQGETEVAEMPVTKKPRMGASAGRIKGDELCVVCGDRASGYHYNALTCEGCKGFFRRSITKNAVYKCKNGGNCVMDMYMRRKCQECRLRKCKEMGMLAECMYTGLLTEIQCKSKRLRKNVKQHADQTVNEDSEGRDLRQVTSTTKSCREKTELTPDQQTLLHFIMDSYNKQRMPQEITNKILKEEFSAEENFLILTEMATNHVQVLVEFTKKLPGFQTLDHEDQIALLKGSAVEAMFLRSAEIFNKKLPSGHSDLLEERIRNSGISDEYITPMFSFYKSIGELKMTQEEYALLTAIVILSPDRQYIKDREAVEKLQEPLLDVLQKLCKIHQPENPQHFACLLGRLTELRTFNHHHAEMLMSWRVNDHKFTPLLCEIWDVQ

Usually AC50 stands for the midpoint of the concentration-response curve, whichever way the signal moves. For `C=CC(=O)OCCOCCOCC`, the outcome in assay [1], in [2], in assay [4], in assay [5], in assay [6] and in assay [7] was inactive. Moreover, the call in assay [8], in [9], in assay [10], in [11], in assay [12] and in assay [13] was inactive. In addition, the compound was called inactive in assay [14], in assay [15], in assay [16] and in [17]. The concentration at half-maximal activity (AC50) in [3] is 100 µM (active).

Consider `C=C[C@@H](C)CCC=C(C)C`, for which the outcome in assay [1], in [2], in assay [3], in assay [4], in [5] and in assay [6] was inactive. Also, the outcome in [7], in assay [8], in assay [9], in [10], in assay [11] and in assay [12] was inactive. The call in assay [13], in [14], in assay [15], in [16] and in assay [17] was inactive.

As for `Cc1ccc(C(=O)c2cc(O)c(O)c([N+](=O)[O-])c2)cc1`, the figures for the concentration at half-maximal activity (AC50) in assay [1], in [14] and in assay [17] were 27 µM (active), 27.4 µM (active) and 130 µM (active), respectively. The call in assay [2], in assay [3], in assay [4], in [5], in assay [6] and in assay [7] was inactive. Besides, the result in assay [8], in assay [9], in assay [10], in assay [11], in assay [12] and in assay [13] was inactive. The outcome in assay [15], in assay [16] and in [18] was inactive.

With `CCCCCCCCC=O`, the outcome in assay [1], in assay [2], in assay [3], in assay [4], in assay [5] and in assay [6] was inactive. In addition, the call in [7], in assay [8], in assay [9], in [10], in assay [11] and in [12] was inactive. Moreover, the outcome in [13], in assay [15], in [16], in assay [17] and in assay [18] was inactive.

Turning to `CCN(CC)c1ccc(C(=C2C=CC(=[N+](CC)CC)C=C2)c2ccc(S(=O)(=O)O)cc2S(=O)(=O)[O-])cc1`, the result in assay [1], in assay [2], in assay [3], in assay [4], in [5] and in assay [6] was inactive. Besides, the result in assay [7], in [8], in [9], in assay [11], in assay [12] and in assay [13] was inactive. Also, the compound was classed as inactive in [14], in assay [15], in [16] and in [17].

As to `O=C(Oc1ccccc1)c1ccc(O)cc1`, the result in assay [1], in [2], in assay [3], in assay [4], in assay [5] and in assay [6] was inactive. Also, the outcome in assay [7], in [8], in assay [9], in assay [10], in assay [11] and in assay [12] was inactive. Besides, the call in assay [13], in [15], in assay [16] and in assay [17] was inactive. In assay [14], the AC50 is 176 µM (active).

Take `CCCCNC(=O)NS(=O)(=O)c1ccc(C)cc1`: the outcome in [1], in [2], in assay [3], in assay [4], in [5] and in assay [6] was inactive. Also, the compound was classed as inactive in assay [7], in assay [8], in assay [9], in [19], in [11] and in assay [13]. Further, the outcome in assay [15], in [16] and in [17] was inactive.

`Cc1cccc(C)c1[N+](=O)[O-]`: the outcome in assay [1], in [2], in assay [3], in assay [4], in [5] and in assay [6] was inactive. Besides, the result in [7], in assay [8], in assay [9], in [10], in assay [11] and in assay [12] was inactive. For the same compound, the result in assay [13], in [14], in assay [15], in assay [16] and in [17] was inactive.
